The text below walks through data of PubChem BioAssay.

A short description of assay [1]: resazurin metabolic signal in HepG2 cells – cell-based, resazurin fluorescence, 24 h, PK04 Diversity Set, profiling panel (AID 1172). Conditions: HepG2 viability, higher = more signal.
Assay [2] in a line: budding yeast growth changes without added modifier – OD600, strain BY4716, 24 h, basal condition, primary screen (AID 1173). Conditions: S. cerevisiae BY4716 growth, OD600, 24 h; higher = more signal, called active from +8 up or from −8 down.
A short description of assay [3]: viability profiling in MM1S myeloma cells – cell-based, resazurin fluorescence, basal, 24 h, PK04 Diversity Set, profiling panel (AID 1174).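 Further: MM1S multiple myeloma cell line.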 The settings on record: higher = more signal, called active from +8 up or from −8 down. In general terms: Resazurin is reduced to fluorescent resorufin, in cell work by metabolically active cells.
Assay [4] has as its target Dihydroorotate dehydrogenase (quinone), mitochondrial (Plasmodium falciparum (isolate 3D7)) (UniProt Q08210). In words: inhibition of P. falciparum DHODH – biochemical, C-terminal His tag, absorbance 600 nm, primary screen (AID 1175).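 Further: recombinant parasite enzyme with a five histidine tag at its C terminus.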 The settings on record: PfDHODH enzyme, DCIP absorbance 600 nm; higher = more signal, called active from +8 up or from −8 down.
The nature of assay [5]: inhibition of PAO1 biofilm formation – strain PAO1, LB-PBS medium, absorbance 600 nm, primary screen (AID 1176). Conditions: P. aeruginosa PAO1 growth/biofilm, A600, 12 h; higher = more signal.
A short description of assay [6]: growth modulation of vineyard yeast isolate – strain RM11-1a, OD600, basal, 24 h, primary screen (AID 1177).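 Further: cultures grown under basal conditions with no added stressor.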 Conditions: S. cerevisiae RM11-1a growth, OD600, 24 h; higher = more signal, called active from +8 up or from −8 down.
Assay [7] is described as follows: growth of efflux-deficient E. coli DRC39 – strain DRC39, OD650, 24 h, E. coli filamentation inducers, primary screen (AID 1178).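 Further: growth measured as culture turbidity by optical density at 650 nm.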 The settings on record: E. coli DRC39 acrAB, higher = more signal, called active from +8 up or from −8 down.
The nature of assay [8]: growth of efflux-deficient E. coli DRC39 – strain DRC39, OD650, 48 h, E. coli filamentation inducers, primary screen (AID 1179).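 Further: screen aims at cell division blockers that make cells filament.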 The settings on record: E. coli DRC39 delta-acrAB growth, higher = more signal, called active from +8 up or from −8 down.
The nature of assay [9]: viability profiling in RPMI8226 myeloma cells – cell-based, resazurin fluorescence, basal, 24 h, PK04 Diversity Set, profiling panel (AID 1180).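 Further: RPMI8826 multiple myeloma cell line at 5000 cells per well.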 The settings on record: higher = more signal.
The target in assay [10] is E3 ubiquitin-protein ligase XIAP (Homo sapiens) (UniProt P98170). In words: small molecules binding XIAP protein – biophysical, small-molecule microarray, fluorescence 635 nm, primary screen (AID 1181).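 Further: score merges 667 nm emission and signal to noise over triplicate slides.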 Conditions: higher = more signal.
The test system of assay [11] is XIP peptide (Xip251-270) binding. Nature of the assay: XIP fragment 251-270 binding compounds – biochemical, small-molecule microarray, fluorescence 635/667 nm, 0.1 µg/mL protein, primary screen (AID 1182). The settings on record: fluorescent protein binding, 635 nm, higher = more signal, called active from +8 up or from −8 down.
A further assay deals with XIP peptide (Xip251-270). In words: compounds binding XIP fragment 251-270 – biochemical, small-molecule microarray, fluorescence 635/667 nm, 0.5 µg/mL protein, primary screen (AID 1183). Conditions: fluorescence 635 nm, higher = more signal.
The nature of assay [12]: blood-stage malaria parasite viability loss – strain 3D7, DAPI fluorescence, 100 nL, primary screen (AID 1184).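 Further: parasites grown inside human red blood cells in medium with human serum.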 The settings on record: P. falciparum 3D7 growth, 3 d, higher = more signal.
For assay [13], the target named is Homeobox protein Hox-A13 (Mus musculus) (UniProt Q62424). In words: disruptors of Hoxa13 oligonucleotide interaction – biochemical, fluorescence polarization, labeled oligonucleotide, primary screen (AID 1185). Conditions: Hoxa13:DNA binding, 15 min, higher = more signal, called active from +8 up or from −8 down. On the technique in general: Polarisation of emitted light reports the rotation of a fluorescent probe.

The nature of assay [14]: blockers of DNA damage checkpoint Chk1 activation – imaging, HeLa, hydroxyurea, phospho-Chk1 antibody, percent positive cells, primary screen (AID 1186). Conditions: hydroxyurea-induced phospho-Chk1 immunofluorescence imaging, higher = more signal.
Assay [15] can be described thus: blockers of DNA damage checkpoint Chk1 activation – imaging, HeLa, hydroxyurea, phospho-Chk1 nuclear intensity, primary screen (AID 1187). Conditions: hydroxyurea-induced phospho-Chk1 immunofluorescence imaging, higher = more signal.

Each structure is given as a SMILES string. Activity calls are given as the source filed them. Unless noted, how the calls were made is not given here.

Sequence of E3 ubiquitin-protein ligase XIAP (Homo sapiens) (P98170 whole entry, looked up, the tested form may be a part): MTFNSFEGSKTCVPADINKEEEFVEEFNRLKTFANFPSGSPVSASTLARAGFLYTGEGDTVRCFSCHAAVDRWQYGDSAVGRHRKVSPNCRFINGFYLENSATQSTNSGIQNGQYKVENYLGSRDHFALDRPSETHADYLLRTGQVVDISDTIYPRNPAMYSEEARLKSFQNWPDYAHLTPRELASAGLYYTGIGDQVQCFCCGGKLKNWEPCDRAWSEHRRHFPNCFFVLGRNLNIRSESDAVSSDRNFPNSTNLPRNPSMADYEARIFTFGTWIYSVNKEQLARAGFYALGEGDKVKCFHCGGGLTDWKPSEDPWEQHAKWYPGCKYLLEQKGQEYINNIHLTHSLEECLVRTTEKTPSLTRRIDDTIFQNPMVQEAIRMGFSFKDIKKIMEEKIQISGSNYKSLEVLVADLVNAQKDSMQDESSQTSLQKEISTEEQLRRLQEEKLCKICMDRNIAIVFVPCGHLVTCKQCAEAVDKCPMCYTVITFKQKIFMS
Sequence of Dihydroorotate dehydrogenase (quinone), mitochondrial (Plasmodium falciparum (isolate 3D7)) (Q08210 whole entry, looked up): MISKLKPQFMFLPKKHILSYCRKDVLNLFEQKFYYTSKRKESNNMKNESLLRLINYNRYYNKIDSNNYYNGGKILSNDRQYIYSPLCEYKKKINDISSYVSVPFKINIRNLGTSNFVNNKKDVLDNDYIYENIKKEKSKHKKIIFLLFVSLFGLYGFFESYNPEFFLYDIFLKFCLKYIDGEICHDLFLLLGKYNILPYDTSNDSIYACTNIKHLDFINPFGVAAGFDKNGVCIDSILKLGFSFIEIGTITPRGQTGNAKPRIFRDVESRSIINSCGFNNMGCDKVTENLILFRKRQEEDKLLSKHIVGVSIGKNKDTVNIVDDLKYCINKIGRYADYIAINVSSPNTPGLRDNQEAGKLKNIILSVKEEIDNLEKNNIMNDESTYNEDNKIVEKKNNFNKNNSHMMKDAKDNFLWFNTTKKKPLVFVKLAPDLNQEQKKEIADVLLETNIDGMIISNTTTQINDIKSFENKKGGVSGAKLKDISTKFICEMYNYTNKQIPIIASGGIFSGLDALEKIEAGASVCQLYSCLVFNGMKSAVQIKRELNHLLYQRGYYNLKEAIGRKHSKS
Sequence of Homeobox protein Hox-A13 (Mus musculus) (Q62424 whole entry, looked up): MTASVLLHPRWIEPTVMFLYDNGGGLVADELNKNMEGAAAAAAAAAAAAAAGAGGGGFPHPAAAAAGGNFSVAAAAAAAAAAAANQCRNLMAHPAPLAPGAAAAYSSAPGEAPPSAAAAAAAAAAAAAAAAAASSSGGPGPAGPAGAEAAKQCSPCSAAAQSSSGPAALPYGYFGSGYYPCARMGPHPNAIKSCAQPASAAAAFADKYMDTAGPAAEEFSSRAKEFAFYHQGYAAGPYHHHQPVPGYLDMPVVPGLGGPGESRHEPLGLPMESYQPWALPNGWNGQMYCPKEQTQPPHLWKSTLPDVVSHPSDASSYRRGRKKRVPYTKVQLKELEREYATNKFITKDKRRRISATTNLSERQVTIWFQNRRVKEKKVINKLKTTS

Turning to `COC(=O)C1=CC(CCCO)=CC(c2cccs2)N(Cc2cc3c(cc2Br)OCO3)C=C1C(=O)OC` (configuration not stated), the z-score in [1] is -0.245; in assay [2], -0.23 (inactive); in assay [3] it was 0.182 (inactive); in assay [5] it was 0.173 (inactive); in assay [6], 1.92 (inactive); in assay [7], 0.404 (inactive). Besides, the z-score in assay [8] is -0.372 (inactive); in assay [9] it was 0.365; in assay [12] it was -1.26; in [13], -4.49 (inactive); in [14] it was 0.132 (inactive); in assay [15] it was 0.454 (inactive). The composite z-score was -0.851 (inactive) in assay [4], 0.344 in assay [10], 1.07 (inactive) in assay [11] and 0.763 in the assay with XIP peptide (Xip251-270).
Take `CC(C)NC(=O)[C@@]1(C)c2ccccc2C(=O)N(Cc2ccccc2)[C@H]1c1ccc(CO)cc1`: the z-score in [1] was 0.107; in assay [2], -0.177 (inactive); in assay [3], 0.782 (inactive); in assay [5], 0.5 (inactive); in assay [6] it was -1.29 (inactive); in assay [7], 0.4 (inactive). For the same compound, the z-score in [8] is 0.988 (inactive); in assay [9] it was 0.453; in assay [12], -0.321; in [13] it was -2.37 (inactive); in [14], -0.471 (inactive); in assay [15], -0.429 (inactive). The composite z-score in assay [4] is -1.48 (inactive); in assay [10], -0.287; in assay [11] it was 0.0062 (inactive); in the assay with XIP peptide (Xip251-270), 0.875.
Turning to `OCCCC1=CC(c2ccc(CN3CCCC3)cc2)N(Cc2cccc(OC(F)(F)F)c2)CC1` (configuration not stated), the z-score in assay [1] was -2.32; in [2] it was -5.01 (inactive); in assay [3] it was -6.82 (inactive); in assay [5], 0.318 (inactive); in assay [6], 0.195 (inactive); in [7] it was -1 (inactive). Moreover, the z-score in [8] was -1.83 (inactive); in [9], -5.61; in assay [12], -2.86; in [13] it was -3.15 (inactive); in assay [14] it was 0.86 (inactive); in assay [15], 1.51 (inactive). Also, the composite z-score was -1.2 (inactive) in assay [4], 0.215 in assay [10], -0.113 (inactive) in assay [11] and -0.504 in the assay on XIP peptide (Xip251-270).
Regarding `C=CCNC(=O)[C@H]1[C@@H]2C(=O)O[C@@H](c3ccccc3)[C@@H](c3ccccc3)N2[C@@H](c2ccc(OCCO)cc2)[C@]12C(=O)Nc1ccccc12`, the z-score was 0.429 in [1]; 0.997 (inactive) in [2]; 1.13 (inactive) in assay [3]; -0.172 (inactive) in assay [5]; 1.69 (inactive) in assay [6]; 0.237 (inactive) in assay [7]. In addition, the z-score was -0.564 (inactive) in [8]; 0.608 in [9]; -0.541 in assay [12]; -5.26 (inactive) in assay [13]; 0.286 (inactive) in assay [14]; 0.595 (inactive) in [15]. Also, the composite z-score was -0.26 (inactive) in assay [4], 0.347 in assay [10], 1.43 (inactive) in assay [11] and 0.57 in the assay on XIP peptide (Xip251-270).
Consider `CCOC(=O)C[C@H]1[C@H](OC(=O)c2cc3ccccc3oc2=O)[C@@H](NC(=O)CC(C)C)c2cc(OCCCO)ccc2N1C(=O)Cc1ccc(OC)cc1`, for which the z-score in assay [1] was -0.74; in [2], -0.628 (inactive); in assay [3], -0.233 (inactive); in assay [5] it was -0.423 (inactive); in assay [6], -0.746 (inactive); in [7], -0.715 (inactive). The z-score is -1.18 (inactive) in [8]; -0.72 in [9]; -2.45 in assay [12]; -4.83 (inactive) in [13]; 0.372 (inactive) in assay [14]; -0.268 (inactive) in assay [15]. For the same compound, the composite z-score in [4] is -0.144 (inactive); in assay [10] it was -0.284; in [11], 0.101 (inactive); in the assay on XIP peptide (Xip251-270) it was 0.686.
On to `C=C(COC)/C(=C/C[C@H](OC(C)=O)c1ccccc1OCCO)c1cc(C(=O)OC)ccc1OC`, for which the z-score in assay [1] is -0.216; in assay [2], -1.14 (inactive); in assay [3], 0.181 (inactive); in assay [5], -0.718 (inactive); in assay [6], 0.0505 (inactive); in [7] it was -0.474 (inactive). The z-score in assay [8] is -0.653 (inactive); in [9], -0.776; in assay [12], -2.75; in [13], -4.27 (inactive); in [14] it was -1.15 (inactive); in [15], -1.14 (inactive). Also, the composite z-score in [4] was -1.68 (inactive); in assay [10] it was -0.239; in assay [11], 0.117 (inactive); in the assay on XIP peptide (Xip251-270), 0.788.
As to `CN1C(=O)C2C=CC(C(O)c3ccc(-c4ccccc4)s3)N(NC(=O)OC(C)(C)C)C2C1=O` (configuration not stated), the z-score in assay [1] is -0.807; in [2] it was 0.537 (inactive); in assay [3], -0.629 (inactive); in [5], 1.08 (inactive); in assay [6], 0.432 (inactive); in assay [7], 0.28 (inactive). In addition, the z-score is -0.0168 (inactive) in assay [8]; -0.694 in assay [9]; 0.428 in assay [12]; -4.15 (inactive) in [13]; 0.307 (inactive) in assay [14]; 0.239 (inactive) in assay [15]. For the same compound, the composite z-score in [4] is 0.63 (inactive); in [10], -0.162; in assay [11] it was 0.359 (inactive); with XIP peptide (Xip251-270) it was 0.912.
